Here are results for 9 compounds from PubChem BioAssay (NCATS).

The target of assay [1] is Calcium and integrin-binding protein 1 (Homo sapiens) (UniProt Q99828). Description: Primary qHTS for Identification of Calcium Integrin Binding Protein 1 (CIB1) Competitor (AID 1508620). Note: top concentration of the series differs between compounds. The settings on record: CIB1-GST / FITC-alphaIIb peptide fluorescence polarization; series mostly up to 57.7 µM. A digest of the protocol: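 Fluorescence polarization competition: GST-tagged CIB1 (1 uM final) preincubated with compound 15 min at room temperature, then FITC-labelled alphaIIb peptide (100 nM final) added. After 15 min at room temperature, polarization read at Ex 480/Em 540.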
Calcium and integrin-binding protein 1 (Homo sapiens), sequence (Q99828 whole entry, looked up): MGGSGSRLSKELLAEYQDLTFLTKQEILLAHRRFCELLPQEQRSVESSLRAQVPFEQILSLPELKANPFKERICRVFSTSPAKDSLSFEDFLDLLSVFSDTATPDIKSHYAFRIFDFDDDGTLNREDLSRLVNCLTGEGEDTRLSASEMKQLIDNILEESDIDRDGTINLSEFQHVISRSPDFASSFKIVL
(Quantitative high-throughput screening tests each substance at several concentrations.)

The nature of assay [2]: Primary qHTS for small molecule stabilizers of the endoplasmic reticulum resident proteome: Secreted ER Calcium Modulated Protein (SERCaMP) assay (AID 1508630). The note with it: SH-SY5Y GLuc-SERCaMP (Gaussia luciferase released on ER calcium loss) secretion, thapsigargin, luminescence; series mostly up to 38.4 µM. A digest of the protocol:
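GLuc-SERCaMP-expressing SH-SY5Y cells, pretreated 16 h with compound, are challenged with thapsigargin to empty ER calcium stores; after 4 h, coelenterazine is added directly to the medium and luminescence is imaged.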

The target of assay [3] is Cytochrome P450 2C9 (Homo sapiens) (UniProt P11712). The assay can be described thus: Cytochrome P450 family 2 subfamily C member 9 (CYP2C9) small molecule antagonists: luciferase biochemical (cell-free) qHTS assay (AID 1645842; active = well fitted curve in the direction sought with a large enough effect in the repeat runs; an effect the other way counts as inactive or inconclusive; note: nearly all actives have a fitted effect of over 55% in size; note: potency is the fitted concentration of half-maximal effect). The note with it: P450-Glo CYP2C9 enzyme assay, luciferin luminescence; series mostly up to 57.4 µM. The method, boiled down:
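Luminescence, after 20 min with luciferin detection reagent, reflected CYP2C9 turnover during a 1 h NADPH-driven reaction at 37C. Enzyme-substrate mix contained 0.4% bovine serum albumin and was preincubated with compound 10 min at room temperature.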

Assay [4] in a line: Primary qHTS for inhibitors of nuclear receptor binding SET domain protein 2 (NSD2) in an isogenic RCH-ACV NSD2 p.E1099K mutant (9B) (AID 1645876). Note: nearly all actives have a fitted effect of over 70% in size. Note: potency is the fitted concentration of half-maximal effect. The note with it: RCH-ACV NSD2 E1099K (9B) viability, CellTiter-Glo, 72 h; series mostly up to 44.9 µM.
Assay [5] is described as follows: Primary qHTS for inhibitors of nuclear receptor binding SET domain protein 2 (NSD2) in an RCH-ACV wild type WT cells (2C) (AID 1645877). Note: nearly all actives have a fitted effect of over 70% in size. Note: potency is the fitted concentration of half-maximal effect. The settings on record: RCH-ACV (leukaemia line) NSD2 WT (2C) viability, CellTiter-Glo, 72 h; series mostly up to 44.9 µM.
The target in assay [6] is Cytochrome P450 2D6 (Homo sapiens) (UniProt P10635). The assay can be described thus: Cytochrome P450 family 2 subfamily D member 6 (CYP2D6) small molecule antagonists: luciferase biochemical (cell-free) qHTS assay (AID 1645840; active = well fitted curve in the direction sought with a large enough effect in the repeat runs; an effect the other way counts as inactive or inconclusive; note: nearly all actives have a fitted effect of over 55% in size). The settings on record: P450-Glo CYP2D6 enzyme, luciferin luminescence, 1 h; series mostly up to 57.4 µM. The method, boiled down:
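P450-Glo luminescent screen: recombinant CYP2D6 enzyme–proluciferin substrate mix preincubated with compound 10 min at room temperature, then NADPH regeneration added for 1 h at room temperature. Detection reagent added for 20 min; luciferin light read as relative luminescence units.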

The target in assay [7] is N-terminal Xaa-Pro-Lys N-methyltransferase 1 (Homo sapiens) (UniProt Q9BV86). The assay can be described thus: Confirmatory qHTS for Inhibitors of N-terminal methyltransferase 1 (NTMT1): MTaseGlo Assay (AID 1645874).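 Note: luminescence from SAH made as NTMT1 methylates SPKRIA peptide using SAM; nearly all actives have a fitted effect of over 65% in size.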 The note with it: NTMT1 enzyme, MTase-Glo SAH luminescence; series mostly up to 100 µM. A digest of the protocol: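 qHTS format: NTMT1 125 nM, SAM 100 uM, peptide SPKRIA 1 uM final; 15 min compound preincubation, 30 min reaction at room temperature. MTase-Glo luminescence.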
N-terminal Xaa-Pro-Lys N-methyltransferase 1 (Homo sapiens), sequence (Q9BV86 whole entry, looked up): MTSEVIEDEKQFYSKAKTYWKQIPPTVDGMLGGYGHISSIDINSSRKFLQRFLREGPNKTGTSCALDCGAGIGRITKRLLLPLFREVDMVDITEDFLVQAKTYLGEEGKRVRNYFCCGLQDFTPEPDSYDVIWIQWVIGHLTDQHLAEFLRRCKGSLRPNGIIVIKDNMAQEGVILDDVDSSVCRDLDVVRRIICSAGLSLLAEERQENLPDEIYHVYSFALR

Assay [8] is described as follows: A High-Content qHTS Against Drug Library for the Identification of Small Molecules that Inhibit DYT1 Early Onset Primary Dystonia-Associated Cell Pathology (AID 1645839; calls by dose curve). The note with it: HEK293 Flp-In EGFP-delE TorsinA, punctate imaging, 48 h; series mostly up to 46.1 µM. The method, boiled down:
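Flp-In T-REx 293 cells with tetracycline-inducible EGFP-delE hTOR1A (WT EGFP-hTOR1A as reference), 800 cells/well; compound added with tetracycline, 48 h at 37 C. Fixed, permeabilized cells imaged; %pathology (punctate TorsinA) primary, cell count counterscreen.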

Several values for one entry are separate records, joined by “and”; a condition that tells them apart may be missing. Equal values may be shown once. Inconclusive results are not listed. Activity calls are given as the source filed them. Unless noted, calls come from the whole dose curve; as a rule, active = well fitted curve in the direction sought with a large enough effect; inconclusive = small, poorly fitted or top-dose-only effect, or another doubt; inactive = no such curve, though single readings can be large; an effect the other way counts as inactive or inconclusive.

Cytochrome P450 2D6 (Homo sapiens), sequence (P10635 whole entry, looked up): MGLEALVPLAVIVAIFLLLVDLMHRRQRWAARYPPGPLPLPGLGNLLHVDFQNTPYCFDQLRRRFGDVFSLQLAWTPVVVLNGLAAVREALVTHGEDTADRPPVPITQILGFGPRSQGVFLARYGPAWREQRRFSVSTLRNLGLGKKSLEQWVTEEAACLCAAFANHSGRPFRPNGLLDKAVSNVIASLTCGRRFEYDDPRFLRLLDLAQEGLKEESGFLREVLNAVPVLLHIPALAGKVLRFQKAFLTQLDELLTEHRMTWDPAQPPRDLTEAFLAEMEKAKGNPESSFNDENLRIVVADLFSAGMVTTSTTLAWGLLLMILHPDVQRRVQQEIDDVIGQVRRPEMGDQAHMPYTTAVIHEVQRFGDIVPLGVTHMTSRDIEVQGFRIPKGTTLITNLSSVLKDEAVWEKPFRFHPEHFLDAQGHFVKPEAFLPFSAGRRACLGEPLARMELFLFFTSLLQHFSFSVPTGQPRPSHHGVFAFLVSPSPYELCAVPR
Cytochrome P450 2C9 (Homo sapiens), sequence (P11712 whole entry, looked up): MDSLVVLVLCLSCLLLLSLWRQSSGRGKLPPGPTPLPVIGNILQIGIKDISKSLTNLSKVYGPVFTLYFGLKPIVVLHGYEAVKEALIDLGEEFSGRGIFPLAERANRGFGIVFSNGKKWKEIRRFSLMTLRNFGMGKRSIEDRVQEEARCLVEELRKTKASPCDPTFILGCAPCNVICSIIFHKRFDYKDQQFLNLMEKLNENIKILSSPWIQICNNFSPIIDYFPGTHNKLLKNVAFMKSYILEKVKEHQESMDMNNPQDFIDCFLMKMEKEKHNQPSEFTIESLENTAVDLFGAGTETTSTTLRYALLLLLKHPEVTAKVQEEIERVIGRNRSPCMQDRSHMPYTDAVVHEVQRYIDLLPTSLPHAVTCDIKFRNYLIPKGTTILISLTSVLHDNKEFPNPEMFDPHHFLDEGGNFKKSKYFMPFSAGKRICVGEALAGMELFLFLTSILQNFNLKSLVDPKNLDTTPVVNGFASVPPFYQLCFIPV

For the compound `CC(C)(N)C(=O)N[C@H](COCc1ccccc1)C(=O)N1CCC2(CC1)CN(S(C)(=O)=O)c1ccccc12`, the outcome in assay [1] was inactive. Moreover, the Potency result in assay [2] and in assay [3] was “inactive” throughout. Besides, the Potency in assay [4] is 16.3 µM (active) and 26.3 µM (active); in assay [5], 14.5 µM (active) and 14.8 µM (active).

As to `CCOc1cc(N2CCC(O)CC2)ccc1Nc1ncc2c(n1)N(C)c1ccccc1C(=O)N2C`, in assay [1], the outcome was inactive. For the same compound, the Potency result in assay [2] was “inactive”. The Potency in assay [4] was 2.35 µM (active).

In the case of `COc1cc2nccc(Oc3ccc(NC(=O)NC4CC4)c(Cl)c3)c2cc1C(N)=O`, the outcome in assay [1] was inactive. The Potency entry in assay [2] and in assay [6] was “inactive” in each case. The Potency in assay [3] was 12 µM (active).

With `CC(C)(C)OC(=O)CN(Cc1ccc(Cl)cc1)Cc1ccc([N+](=O)[O-])s1`, the outcome in assay [1] was inactive. Moreover, the Potency result in assay [2] and in assay [4] was “inactive” each time.

Turning to `COc1cc(F)c(F)c(Nc2ccc(I)cc2F)c1NS(=O)(=O)C1(C[C@H](O)CO)CC1`, in assay [1], the outcome was inactive. Further, the Potency entry in assay [2] was “inactive”. Moreover, in assay [4], the Potency is 18.3 µM (active) and 20.9 µM (active).

Turning to `OCCn1cc(-c2cnc3nnn(Cc4ccc5ncccc5c4)c3n2)cn1`, the result in assay [1] was inactive. The Potency result in assay [2], in assay [6], in assay [7], in assay [4] and in assay [5] was “inactive” throughout.

For the compound `Cn1cnc2c(F)c(Nc3ccc(Br)cc3Cl)c(C(=O)NOCCO)cc21`, the result in assay [1] was inactive. The Potency result in assay [2], in assay [8], in assay [6], in assay [4] and in assay [5] was “inactive” each time. Also, in assay [3], the Potency is 8.71 µM (active).

With `c1ccc(-c2nn3c(c2-c2ccnc4cc(OCCN5CCOCC5)ccc24)CCC3)nc1`, the result in assay [1] was inactive. For the same compound, in assay [2], the Potency entry was “inactive”. Also, the Potency in assay [4] is 16.6 µM (active).

Turning to `CCC(C)n1ncn(-c2ccc(N3CCN(c4ccc(OC[C@H]5CO[C@](Cn6cncn6)(c6ccc(Cl)cc6Cl)O5)cc4)CC3)cc2)c1=O` (some centres undefined), the outcome in assay [1] was inactive. Moreover, the Potency result in assay [2] and in assay [6] was “inactive” throughout. In addition, the Potency is 11 µM (active) in assay [3] and 0.502 µM (active) in assay [4].
